Screens as filed in PubChem BioAssay.
TNF necrop inh – inhibitors of TNF-alpha triggered necroptosis, primary screen, cell-based, Jurkat FADD-/-, single concentration; Jurkat FADD-/- TNF necroptosis rescue, ATP luminescence, 24 h; 0 = TNF only, 100 = no-TNF cells; activation (protection from cell death), % at 10 µM; 220,000 compounds, 0.068% hits; AID 463075, 2010;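 active = activation, meaning protection from cell death, of at least 50% relative to plate controls; inactive = activation below 50%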;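 note: necroptosis triggered by 40 ng/mL TNF-alpha added together with compound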
Wee1 degr inh – Wee1 degradation inhibitors, primary screen, cell-based, HeLa, Wee1K328M-luciferase, luminescence | AID 1321, 2008 | reporter increase, % at 5 µM | 220,000 compounds, 1.2% hits | HeLa Luc-Wee1K328M stability; 100% = proteasome inhibitor MG132 effect;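 active = activation above the mean of all tested compounds plus 3 SD, set per screening run, cut at about 8.8% in these data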;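 note: cells exposed to compound for 20 h before luminescence read; 0% = DMSO alone and 100% = MG132 at 30 µM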
Target sequence (P30291 whole entry K328M): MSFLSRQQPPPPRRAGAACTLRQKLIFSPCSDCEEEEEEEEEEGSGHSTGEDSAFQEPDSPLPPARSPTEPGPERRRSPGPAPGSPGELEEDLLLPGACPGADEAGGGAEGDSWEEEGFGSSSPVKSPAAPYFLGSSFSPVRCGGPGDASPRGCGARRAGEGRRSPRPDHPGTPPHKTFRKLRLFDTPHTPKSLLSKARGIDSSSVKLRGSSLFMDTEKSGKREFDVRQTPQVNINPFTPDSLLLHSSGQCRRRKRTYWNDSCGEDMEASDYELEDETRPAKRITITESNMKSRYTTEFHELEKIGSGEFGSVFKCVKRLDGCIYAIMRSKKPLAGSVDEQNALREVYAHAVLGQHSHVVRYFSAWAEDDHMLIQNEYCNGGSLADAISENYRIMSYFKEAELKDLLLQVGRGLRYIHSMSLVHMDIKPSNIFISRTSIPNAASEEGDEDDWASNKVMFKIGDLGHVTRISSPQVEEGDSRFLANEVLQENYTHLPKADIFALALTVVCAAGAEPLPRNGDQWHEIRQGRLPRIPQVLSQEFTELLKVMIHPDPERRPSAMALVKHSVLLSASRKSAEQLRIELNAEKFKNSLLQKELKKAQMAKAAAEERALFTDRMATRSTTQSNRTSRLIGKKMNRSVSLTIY
zVAD death inh – inhibitors of zVAD-triggered necroptosis, primary screen, L929 cells. L929 zVAD necroptosis rescue, ATP luminescence, 24 h; with zVAD 60 µM. 220,000 compounds, 0.38% hits. viability rescue, % at 10 µM;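 active = activation, scaled between plate controls, above about 75%, limit read from the data; inactive = activation under that limit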;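 note: 0% = zVAD with DMSO and 100% = DMSO alone without zVAD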
V-ATPase pH – regulators of yeast V-ATPase proton pumping, primary screen, pHLuorin cytosolic pH fluorescence | response, % at 10 µM | 350,000 compounds, 0.37% hits | S. cerevisiae | AID 504577, 2011; in the data active = response mostly above about 7.3%, no sharp cut-off; inactive = mostly below about 5.4%; note: actives read high
HSV augment – enhancers of HSV replication in host cells, fold increase, host cell viability; HSV replication augmentation in cells; maximum fold increase; 220,000 compounds, 0.005% hits; AID 1956, 2009; in the data active = maximum fold increase above about 1.5; tested in PC3 cells
zVAD death conf – inhibitors of zVAD-triggered necroptosis in L929, confirmation, L929 cells, duplicate runs; shares compounds with zVAD death inh; L929 zVAD-induced necroptosis rescue, ATP luminescence, 24 h; activation (protection from necroptosis), % at 10 µM; 760 compounds, 16% hits; AID 463117, 2010;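 active = mean protection from necroptosis of at least 50% over duplicate tests; inactive = mean protection below 50%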;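 note: 0% = cells with zVAD alone and 100% = vehicle cells without zVAD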
* = called active by the depositor; i = inactive; . = no result given. Shown are actives, neighbours in structure and some others; about 1.4% of the full set was active somewhere.

SMILES	TNF necrop inh	Wee1 degr inh	zVAD death inh	V-ATPase pH	HSV augment	zVAD death conf
Clc1ccc2[nH]c3c(c2c1)CCc1cn[nH]c1-3	90*	-2	101*	0	i	83*
CCCCCOc1ccc(Cn2ccnc2)cc1[N+](=O)[O-]	1	-1	0	-3	i	.
O=C(Nc1ccc(-c2csc(Nc3cccc(C(F)(F)F)c3)n2)cc1)c1ccccc1	8	.	83*	0	i	38
CCn1c(SCC(=O)NC2=NCCS2)nnc1C(C)NC(=O)c1ccc(Cl)cc1 (stereo not drawn)	.	.	.	-1	.	.
COC(=O)C1C(=O)C(C(=O)/C=C/c2ccccc2)C(=O)CC1(C)C (stereo not drawn)	4	-1	81*	-1	i	1
CCCN(CCC)CCCNC(=O)CS(=O)Cc1nc(-c2ccc(OC)c(OC)c2)oc1C (stereo not drawn)	0	0	1	-16	i	.
O=C(Nc1cccc(Oc2ccc3c(c2)C(=O)NC3=O)c1)c1cccs1	0	-1	87*	1	i	43
CC(=O)N1c2ccc(S(=O)(=O)N3CCCC3C(=O)Nc3ccc(C)cc3)cc2CC1C (stereo not drawn)	.	.	.	-1	.	.
CN(C)S(=O)(=O)c1ccc(Cl)c(NC(=O)COC(=O)c2cc(-c3ccccc3)nc3ccccc23)c1	-2	-2	0	2	i	.
CC(C)c1nnc(NC(=O)CCC(=O)N2CCN(c3ccccc3F)CC2)s1	.	.	.	-2	.	.
CCOC(=O)c1c(N)nn(C(=O)c2ccccc2F)c1-c1ccc(OC)cc1	0	2	78*	-3	i	0
O=C(Nc1nccs1)c1cc2c(s1)-c1ccccc1OC2	22	5	98*	3	.	49
O=C(c1ccc([N+](=O)[O-])cc1)n1nc(-c2ccccc2)nc1NCc1ccccc1	-1	3	48	-1	.	.
Cc1ccc(N=Nc2ccc(C)cc2NC(=O)Nc2ccccc2F)cc1	-1	-3	1	1	i	.
O=C(NC(=S)NCc1nc2ccccc2[nH]1)c1ccc(F)cc1	18	3	84*	5	i	17
O=S(=O)(c1ccc(-c2csc(-c3cccnc3)n2)cc1)N1CCOCC1	12	4	85*	9	i	6
C=C1C(=O)[C@@]23[C@H](O)C[C@@H]4C(C)(C)CC[C@H](O)[C@@]4(C)[C@@H]2CC[C@@H]1[C@H]3O	-27	-1	121*	-4	i	78*
CC1(C)CC(=O)C=C(Nc2cc(-c3ccccc3)[nH]n2)C1	12	1	91*	0	i	24
Cc1ccc(C)c(Cn2nnc3c(=O)[nH]c(C4CCCN(C(=O)c5ccco5)C4)nc32)c1 (stereo not drawn)	.	.	.	0	.	.
COc1cc(C2NC(=O)NC(C)=C2C(=O)OCc2ccc(C)cc2)cc(OC)c1OC (stereo not drawn)	.	.	.	-2	.	.
COc1ccc(COc2cc(-c3cccc(OC)c3)nc3ccc(NC(C)=O)cc23)cc1	3	-2	8	4	i	.
CCOc1ccc(-c2nnn(CC(=O)N3CCCC(C)C3)n2)cc1 (stereo not drawn)	0	-2	74	0	i	.
Cn1nnnc1SCc1ccc(Cl)cc1	32	13*	83*	0	i	8
CCN1CCN(Cc2ccc(NC(=O)c3cc(NC(=O)c4ccc5n[nH]nc5c4)cc(OC)c3)cc2C(F)(F)F)CC1	2	.	0	3	i	.
COc1ccc(NS(=O)(=O)c2cccc(C(=O)NNC(=O)c3ccc(=O)[nH]c3)c2)cc1	.	.	.	-2	.	.
SMILES	TNF necrop inh	Wee1 degr inh	zVAD death inh	V-ATPase pH	HSV augment	zVAD death conf
Cc1ccc(NC(=O)c2ccccc2)cc1-n1cnnn1	2	-2	75*	2	i	6
Fc1ccc(NC(=S)N2N=CCC2c2ccccc2)cc1 (stereo not drawn)	94*	0	82*	-2	i	10
COc1ccc(Cl)cc1NC(=O)COc1cccc(-n2cnnn2)c1	0	-1	81*	5	i	33
O=C(O)c1ccc(-c2nnc(-c3ccccc3)o2)cc1	.	.	.	-3	.	.
C(=N\Nc1nc2ccccc2[nH]1)/c1c[nH]c2ccccc12	34	0	80*	1	i	35
Cc1cc(C)nc(N2CCN(C(=O)CCC(=O)Nc3nnc(C(C)C)s3)CC2)n1	-1	1	76*	-2	i	33
COc1ccc(OC)c(CCNC(=O)CCc2nnc3ccc(N4CCOCC4)nn23)c1	.	.	.	3	.	.
Cc1cccc(NC(=O)Nc2ccc([N+](=O)[O-])cc2)n1	0	1	76*	-1	i	40
Nc1nc(CSc2n[nH]c(-c3ccccc3)n2)nc(Nc2ccccc2)n1	-7	0	0	3	i	.
CC12CCC(=O)N1C(C(=O)N1CCN(S(=O)(=O)c3cccc(C(F)(F)F)c3)CC1)CS2 (stereo not drawn)	.	.	.	-1	.	.
COc1ccc(C(=O)/C=C/c2cn(CC(O)CN3CCOCC3)c3ccccc23)cc1 (stereo not drawn)	7	-2	82*	8	i	38
CCn1c(=O)c(-c2nc3ccccc3[nH]2)c(O)c2ccccc21	-1	3	80*	.	i	1
N#Cc1ccsc1NC(=O)CSc1nnnn1-c1ccc(O)cc1	2	-2	76*	-4	i	41
CN1CCN(CCCNC(=O)c2cc3c(=O)n(C)c4ccccc4c3s2)CC1	2	-2	77*	-2	i	24
COc1ccc(Oc2nc(-c3cccnc3)nc3ccccc23)cc1	-1	-2	1	7	i	.
COc1ccc(N(CN2C(=O)C3CCCCC3C2=O)C(=O)c2ccco2)cc1 (stereo not drawn)	1	5	0	-2	i	.
COc1ccc(CC(=O)Nc2ccc(-c3cn4ccc(C)cc4n3)cc2)cc1	2	2	81*	3	i	24
CCCC(=O)n1nc(-c2cccnc2)nc1NCc1ccccc1	2	-1	79*	1	i	1
CC(=O)Nc1nc(COc2ccccc2)cs1	4	1	0	3	i	.
CCOC(=O)c1ccc(NC(=O)C(=O)NCC2(c3ccc(OC)cc3)CCOCC2)cc1	0	-1	1	1	i	.
O=C(c1ccc(S(=O)(=O)Cc2ccccc2Cl)c([N+](=O)[O-])c1)N1CCOCC1	.	.	.	-1	.	.
Cc1ccc2c(c1)C1CN(C)CCC1N2C(=O)Nc1ccc(Cl)cc1 (stereo not drawn)	11	0	82*	-3	i	8
O=C(CNC(=O)c1ccco1)NCC(=O)OCc1c(F)cccc1Cl	.	.	.	1	.	.
O=C1OCC2=C1C(c1ccccc1)CC(=O)N2c1ccc(F)cc1 (stereo not drawn)	1	4	0	1	i	.
